Screening data deposited in PubChem BioAssay by National Center for Advancing Translational Sciences (NCATS).
TRPV1 ag: human TRPV1 agonism. Q8NER1. TRPV1-expressing cells, Fluo-8 calcium influx, agonist mode. activation, % at 8.33 µM. 320,000 tested, 0.19% active. AID 540275; in the data active = activation above about 80%; inconclusive = between about 30% and that limit
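Cells expressing TRPV1 were dye-loaded with Fluo-8 and read kinetically: 10 s baseline, 3 min after compound (agonist portion), then 2 min after EC20 capsaicin (allosteric enhancer portion). Calcium-bound dye fluorescence at 480/520 nm.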
TRPML1 inh: blocks the human TRPML1 channel | Q9GZU1 | TRPML1-inducible cells, Ca2+ dye fluorescence, FDSS; active compounds read low; inhibition of EC80 agonist-evoked calcium signal | activity change, negative = inhibition, % (test concentration not listed) | 390,000 tested, 0.02% active | AID 624415; in the data active = activity change below about -50%; inconclusive = between about -30% and that limit;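 note: stimulus is agonist 54-4 at its EC80 concentration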
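TRPML1-DL cells, Tet-induced overnight (~16 h, 37 °C) at 1,500 cells/well, were loaded with Ca8 no-wash dye plus quencher for 45-90 min at room temperature. Compounds were pinned during FDSS kinetic reading; agonist 54-4 at EC80 (4 uM final) then added.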
TRPML1 ag: activates the human TRPML1 channel | Q9GZU1 | TRPML1-expressing cells, Ca2+ dye fluorescence, FDSS | activation, % (test concentration not listed) | 410,000 tested, 0.12% active; in the data active = activation above about 50%; inconclusive = mostly about 30% to 49%
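TRPML1-DL cells, Tet-induced overnight (~16 h, 37 degrees C), loaded 45-90 min at room temperature with Ca8 no-wash calcium dye plus quencher. FDSS fluorescence: 10 s baseline, compound pin-transfer, 110 s agonist read, then EC80 54-4 (4uM final) and 110 s antagonist read.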
TRPV1 potentiator: human TRPV1 potentiation. TRPV1-expressing cells, Fluo-8 calcium influx, capsaicin EC20 potentiation. potentiation, % at 8.33 µM. 320,000 tested, 0.02% active; in the data active = potentiation above about 80%; inconclusive = between about 30% and that limit
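Fluo-8 calcium influx in TRPV1-expressing cells, kinetic read (ex 480/em 520 nm). Compound added and read 3 min for agonist activity, followed by capsaicin at EC20 final and 2 min further read for enhancement.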
USP1 inh: USP1/UAF1 (human) deubiquitinase inhibition; O94782; recombinant USP1/UAF1, Ub-Rhodamine cleavage fluorescence; Potency, µM (highest dose often 57.1 µM), actives largely listed as inhibitors; 390,000 tested, 0.23% active; AID 743255; active = well fitted inhibition curve with a large enough effect; inconclusive = small, poorly fitted or top-dose-only effect; inactive = no such curve, though single readings can be large or run the other way; note: nearly all actives have a fitted effect of over 60% in size
Target sequence (O94782 whole entry, looked up): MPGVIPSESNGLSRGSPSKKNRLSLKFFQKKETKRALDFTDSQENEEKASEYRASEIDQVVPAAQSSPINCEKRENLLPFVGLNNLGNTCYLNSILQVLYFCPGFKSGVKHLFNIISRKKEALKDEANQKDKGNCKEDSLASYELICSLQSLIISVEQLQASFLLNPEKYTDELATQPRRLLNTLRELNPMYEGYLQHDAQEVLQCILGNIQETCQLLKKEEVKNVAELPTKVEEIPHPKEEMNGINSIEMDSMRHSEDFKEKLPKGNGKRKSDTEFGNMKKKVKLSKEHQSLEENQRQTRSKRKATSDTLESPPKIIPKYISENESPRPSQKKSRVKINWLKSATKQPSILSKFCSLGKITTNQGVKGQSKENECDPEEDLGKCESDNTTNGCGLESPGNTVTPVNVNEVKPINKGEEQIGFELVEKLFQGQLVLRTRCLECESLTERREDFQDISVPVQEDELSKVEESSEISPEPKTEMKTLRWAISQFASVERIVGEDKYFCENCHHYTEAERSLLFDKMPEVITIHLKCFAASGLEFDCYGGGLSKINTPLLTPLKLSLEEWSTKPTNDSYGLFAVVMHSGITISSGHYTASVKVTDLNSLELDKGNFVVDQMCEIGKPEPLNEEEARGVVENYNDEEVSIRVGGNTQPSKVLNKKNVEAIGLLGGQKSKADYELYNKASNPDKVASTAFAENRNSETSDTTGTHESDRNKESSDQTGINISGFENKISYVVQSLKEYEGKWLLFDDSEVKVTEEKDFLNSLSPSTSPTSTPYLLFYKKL
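High-throughput fluorogenic screen: 1nM USP1/UAF1 complex, Ub-Rho substrate 150nM final, 50mM HEPES pH 7.8 with 0.5mM EDTA, 0.1 mg/ml BSA, 1mM TCEP and 0.01% Tween-20.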
A number is an active result; ! = not active in a repeat. A selection: hits, their analogues and other compounds. The true share with any hit is near 0.4%.

For O=C(NCc1cccnc1)c1cc(C2CCCN(C(=O)c3ccc4c(c3)CCO4)C2)on1 (stereo not given) the results were TRPML1 ag inactive.
COCC(=O)OC1CCn2c1nc1c2C(=O)C(C)=C(NC(C)=O)C1=O (stereo not given) was read as TRPML1 inh inactive, TRPML1 ag inactive and USP1 inh 4.47µM.
For CCc1nccn1CCC(=O)N1CCc2c([nH]c3ccccc23)C1CC(C)C (stereo not given) the results were TRPV1 ag inactive, TRPML1 inh inactive, TRPML1 ag inactive, TRPV1 potentiator inactive and USP1 inh inactive.
`C=CCn1c(NS(=O)(=O)c2ccccc2)c(S(=O)(=O)c2ccc(C)cc2)c2nc3ccccc3nc21` gave TRPV1 ag inactive, TRPML1 inh inconclusive, TRPML1 ag inactive, TRPV1 potentiator inactive and USP1 inh 28.2µM.
For O=C(NC1CC1)C1CCN(C2CCN(C(=O)CSc3ccccc3)CC2)CC1 the results were TRPV1 ag inactive, TRPML1 inh inactive, TRPML1 ag inactive, TRPV1 potentiator inactive and USP1 inh inactive.
`Cc1ccc2nc(/C(C#N)=C/c3ccc(-c4cccc(Cl)c4)o3)[nH]c2c1` gave TRPML1 inh inactive, TRPML1 ag inconclusive and USP1 inh inactive.
COc1ccc(CNC(=O)COC(=O)c2cc(-c3cccs3)nc3ccccc23)cc1OC was read as TRPV1 ag 88, TRPML1 inh inactive, TRPML1 ag inactive, TRPV1 potentiator inactive and USP1 inh inactive.
`CN1CCC2(CC1)C1CN(C)CC=C1C(C#N)=C(N)C2(C#N)C#N` (stereo not given) gave TRPV1 ag inactive, TRPML1 inh inactive, TRPML1 ag inactive, TRPV1 potentiator inactive and USP1 inh 28µM!.
`N#CC(C#N)=C1C=C2C=C(N3CCCCCC3)CCC2CC1` (stereo not given) gave TRPV1 ag 93, TRPML1 inh inactive, TRPML1 ag 100, TRPV1 potentiator inactive and USP1 inh 4µM.
For CC(C)S(=O)(=O)c1csc(C(=O)NNC(=O)Nc2ccccc2)c1Cl the results were TRPV1 ag inactive, TRPML1 inh inactive, TRPML1 ag inactive, TRPV1 potentiator inactive and USP1 inh inactive.
COC(=O)c1cccc(Nc2ncnc3ccc(C)cc23)c1 was read as TRPV1 ag inconclusive, TRPML1 inh inactive, TRPML1 ag inactive, TRPV1 potentiator inactive and USP1 inh inactive.
Screening CCN(CC)c1ccc(C(=O)O)cc1 returned TRPV1 ag inactive, TRPML1 inh inactive, TRPML1 ag inactive, TRPV1 potentiator inactive and USP1 inh inactive.
For CC(C)(C)c1ccc(/C=N/NC(=O)c2ccccn2)cc1 the results were TRPV1 ag 83, TRPML1 inh inactive, TRPML1 ag inactive, TRPV1 potentiator inactive and USP1 inh inactive.
`CC(OC(=O)CC1CCCCC1)C(=O)Nc1ccc(F)cc1` (stereo not given) gave TRPV1 ag 83.2, TRPML1 inh inactive, TRPML1 ag inactive, TRPV1 potentiator inactive and USP1 inh inactive.
For Cc1onc(-c2ccccc2Cl)c1C(=O)NC(=S)NCC(=O)c1ccccc1 the results were TRPV1 ag inactive, TRPML1 inh inactive, TRPML1 ag inactive, TRPV1 potentiator inactive and USP1 inh inactive.
For N#C/C(=C\c1ccc(N2CCOCC2)c([N+](=O)[O-])c1)c1nc2ccccc2[nH]1 the results were TRPV1 ag inactive, TRPML1 inh inactive, TRPML1 ag inactive, TRPV1 potentiator inactive and USP1 inh inactive.
For Cc1nc(C(F)(F)F)ccc1C(=O)Nc1ccc(C(F)(F)F)cn1 the results were TRPV1 ag 82, TRPML1 inh inactive, TRPML1 ag inactive, TRPV1 potentiator inactive and USP1 inh inactive.
Screening CC(=O)Oc1ccc2nonc2c1OC(C)=O returned TRPML1 ag inactive.
O=S(=O)(Nc1c(S(=O)(=O)c2ccccc2)c2nc3ccccc3nc2n1C1CCCCC1)c1ccccc1 was read as TRPV1 ag inactive, TRPML1 inh inactive, TRPML1 ag inactive, TRPV1 potentiator inactive and USP1 inh 3.16µM.
For COc1cccc(C2C3CN(C)CC=C3C(C#N)=C(N)C2(C#N)C#N)c1OC (stereo not given) the results were TRPV1 ag inactive, TRPML1 inh inactive, TRPML1 ag inactive, TRPV1 potentiator inactive and USP1 inh inconclusive.
O=C(NC(=S)N1CCCc2ccccc21)c1ccc(Br)cc1 was read as TRPV1 ag inactive, TRPML1 inh inactive, TRPML1 ag inactive, TRPV1 potentiator inactive and USP1 inh inactive.
`O=S(=O)(c1ccc2nc(N3CCN(c4ccccc4)CC3)ccc2c1)N1CCCCC1` gave TRPV1 ag inactive, TRPML1 inh inactive, TRPML1 ag inactive, TRPV1 potentiator inactive and USP1 inh inconclusive.
Screening Fc1ccc(Nc2ncnc3sc4c(c23)CCC4)cc1 returned TRPV1 ag 80.6, TRPML1 inh inactive, TRPML1 ag inactive, TRPV1 potentiator inactive and USP1 inh inactive.
Cc1ccc(CC(=O)NCCCc2ccccc2)cc1 was read as TRPV1 ag 80, TRPML1 inh inactive, TRPML1 ag inactive, TRPV1 potentiator inactive and USP1 inh inactive.
`O=C(COC(=O)c1cc(-c2cccs2)nc2ccccc12)c1ccccc1` gave TRPML1 inh inactive, TRPML1 ag inactive and USP1 inh inconclusive.
Screening CCC(=O)NC1=C(Cl)C(=O)C(NC(=O)CC)=C(Cl)C1=O returned TRPV1 ag inactive, TRPML1 inh inactive, TRPML1 ag inactive, TRPV1 potentiator inactive and USP1 inh 32µM.
Oc1ccc2nnc3c(Br)cnn3c2c1 was read as TRPV1 ag inactive, TRPML1 inh inactive, TRPML1 ag 87, TRPV1 potentiator inactive and USP1 inh inconclusive.
CN(C)/C=C1\C=C2C(=O)c3ccccc3N2C1=O was read as TRPV1 ag 93, TRPML1 inh inconclusive, TRPML1 ag 57, TRPV1 potentiator inactive and USP1 inh 4.5µM.
O=C(Nc1ccc([N+](=O)[O-])cc1)N1CCCCCC1 was read as TRPV1 ag inactive, TRPML1 inh inactive, TRPML1 ag inactive, TRPV1 potentiator inactive and USP1 inh inactive.
`S=C1Nc2ccccc2CS1` gave TRPML1 inh inactive, TRPML1 ag inactive and USP1 inh inactive.
CC(=O)Nc1c2c3c(cccc3n(C)c1=O)C(=O)c1ccccc1-2 was read as TRPV1 ag inactive, TRPML1 inh inactive, TRPML1 ag inactive, TRPV1 potentiator inactive and USP1 inh inactive.
`COc1cc(N(C(C)=O)c2ccc(O)cc2)c2ncccc2c1` gave TRPML1 inh inactive, TRPML1 ag inactive and USP1 inh inactive.
For COc1ccccc1N1CCN(S(=O)(=O)CCNC(=O)CCc2ccccc2)CC1 the results were TRPML1 inh inactive, TRPML1 ag inactive and USP1 inh inactive.
